The whole screen tested about 230,000 compounds, of which about 1,000 (0.43%) were called active. This excerpt belongs to a sample that is enriched for actives. A number with no mark means an inactive call. Calls follow the shape of the dose curve; as a rule, active = well fitted inhibition curve with a large enough effect (not every such curve was filed as active); inactive = no such curve, though single readings can be large or run the other way.
% is scaled to controls: 0 for no effect and ±100 for the full control effect; potency is read from the fitted curve at half-maximal effect.

Chain of Guanine nucleotide-binding protein G(i) subunit alpha-1 (Homo sapiens) (P63096 whole entry, looked up): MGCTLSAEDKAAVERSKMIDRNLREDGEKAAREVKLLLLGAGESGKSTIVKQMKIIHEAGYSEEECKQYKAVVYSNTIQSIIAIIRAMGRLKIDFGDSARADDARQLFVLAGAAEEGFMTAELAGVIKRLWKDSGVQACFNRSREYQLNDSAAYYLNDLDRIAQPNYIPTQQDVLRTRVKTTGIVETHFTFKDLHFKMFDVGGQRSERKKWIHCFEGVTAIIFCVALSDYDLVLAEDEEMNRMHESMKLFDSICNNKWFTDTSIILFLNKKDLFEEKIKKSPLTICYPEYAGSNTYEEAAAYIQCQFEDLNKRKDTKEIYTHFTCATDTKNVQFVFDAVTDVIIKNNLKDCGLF

This test has as its target Guanine nucleotide-binding protein G(i) subunit alpha-1 (Homo sapiens) (UniProt P63096). Put plainly: qHTS Assay for Inhibitors of RGS12 GoLoco Motif Activity (Red Fluorophore). Also: nearly all actives have a fitted effect of over 30% in size. Conditions: Gai1:RGS12 GoLoco peptide FP, rhodamine, 10 min; series mostly up to 61.6 µM; activity, negative = inhibition: at the top concentration. The source says:
Assay Submitter: Siderovski, David P, University of North Carolina at Chapel Hill
Screening Center PI: Austin, C.P.
Screening Center: NIH Chemical Genomics Center [NCGC]
G-protein-coupled receptors (GPCRs) are major targets for drug discovery. The regulator of G-protein signaling (RGS)-protein family has important roles in GPCR signal transduction. RGS proteins contain a conserved RGS-box, which is often accompanied by other signaling regulatory elements. RGS proteins accelerate the deactivation of G proteins to reduce GPCR signaling; however, some also have an effector function and transmit signals. Combining GPCR agonists with RGS inhibitors should potentiate responses, and could markedly increase the agonist's regional specificity. The diversity of RGS proteins with highly localized and dynamically regulated distributions in brain makes them attractive targets for pharmacotherapy of central nervous system disorders. […] A complex of Gai1 and fluorescently labeled G-alpha-binding peptide (the "GoLoco motif") derived from RGS12 is incubated with library members. Inhibitors of the binding are detected by a decrease in the fluorescence polarization (FP) of the fluorophore. Protein was supplied by Prof. David Siderovski, University of North Carolina at Chapel Hill.
Assay Buffer: 10 mM Tris-HCl, 150 mM NaCl, 0.1 mM GDP (prepared fresh), and 0.05% NP40 at pH 7.5.
15 nM Rhodamine labeled peptide/25 nM protein in columns 1, 2, 5 - 48. Titration of unlabeled peptide control ([H][…][NH2], custom synthesized and HPLC-purified by Tufts University Core Facility) from 20 mM, then 1:2 dilution, 16-point in duplicate, pin-transferred to column 2, rows 1 to 32. Column 1 is neutral.
Rhodamine-labeled peptide (Rhodamine-[…]-NH2) was custom-synthesized and HPLC-purified by Invitrogen (Carlsbad, CA).
Four uL of reagents were dispensed to 1536-well Greiner black solid-bottom plates. Compounds and controls (23 nL) were transferred via Kalypsys PinTool. The plates were incubated for 10 min at room temperature, and then read on ViewLux (Perkin-Elmer) High-throughput CCD imager using BODIPY for the rhodamine-labeled decapeptide probe. During dispense, reagent bottles were kept submerged into 4 deg C water bath and all liquid lines were covered with aluminum foil to minimize probe and protein degradation. All screening operations were performed on a Kalypsys robotic system (Kalypsys, Inc., San Diego, CA) containing one RX-130 and two RX-90 anthropomorphic robotic arms.
A general note: Quantitative high-throughput screening tests each substance at several concentrations.
With `CCOC(=O)c1ccc(NC(=O)Cn2cnc3cc(C)c(C)cc32)cc1`, the “activity, negative = inhibition” value is 6.97%. As to `O=[N+]([O-])c1c(NCCO)cc(Sc2nc3ccccc3s2)c2nonc12`, the Potency is 8.91 µM (active). Take `CCOC(=O)c1ccc(NC(=O)CSc2nnc(COc3ccccc3OC)n2C)cc1`: the “activity, negative = inhibition” value is 9.95%. Turning to `CCOC(=O)C1=C(C)c2ccccc2OC1(C)C(=O)OCC` (stereo not given), the “activity, negative = inhibition” value is -4.52% [at 88.7 µM]. The same measure, in the same setting: next, `Cc1ccccc1-n1nnnc1SCCCC(=O)c1ccc(F)cc1`: 11.6%; `N#Cc1ccsc1NC(=O)CN1CCN(S(=O)(=O)c2cc(Cl)ccc2Cl)CC1`: 9.81%. The same measure, in the same setting: next, `c1ccc2sc(SCCSc3nc4ccccc4s3)nc2c1`: 2.61% [at 14.2 µM]; `Cc1ccccc1CC1(CO)CCCN(Cc2ccc3c(c2)OCCO3)C1` (stereo not given): -5.36%. For the compound `NCCCCC(N)C(=O)O` (stereo not given), the “activity, negative = inhibition” value is 3.62%. On to `Cc1ccc(Nc2cc(C)nc3c(C)ccc([N+](=O)[O-])c23)cc1`, for which the “activity, negative = inhibition” value was 5.73%.

Regarding `CCCc1ccc(-c2c(C)sc(NC(=O)c3ccnn3C)c2C#N)cc1`, the “activity, negative = inhibition” value was 1.09%.

As to `CCS(=O)(=O)N1Cc2ccccc2CC1C(=O)Nc1nc2ccc(F)cc2s1` (stereo not given), the “activity, negative = inhibition” value is 2.6%. With `CC(C)[C@@H]1NC(=O)[C@H](Cc2ccccc2)NC(=O)[C@@H](CC(=O)O)NC(=O)CNC(=O)[C@H](CCCNC(=N)N)NC1=O`, the “activity, negative = inhibition” value was 8.69%.

For the compound `CC(C)=C(NC(=O)c1ccccc1)C(=O)N/N=C(\C)c1ccccc1O`, the “activity, negative = inhibition” value was -1%. Still for that read-out and setting: next, `Cc1ccc2[nH]c(=O)c(CN(CCCN(C)C)C(=O)Nc3cccc(Cl)c3)cc2c1`: 2.71%; `N=C1C(c2nc3ccccc3s2)=C(O)CN1NC(=O)c1ccc([N+](=O)[O-])cc1`: 6.8%; `COc1ccc(/C=C(\C#N)C(=O)NCCCn2ccnc2)cc1`: -7.5%. Same read-out and setting: then `CCOC(=O)c1cnc(SC)nc1Sc1ccc(Cl)cc1Cl`, with 0.136%; and `O=P(O)(O)OC[C@H](O)CO`, with 2.38%; and `CCOC(=O)c1c(NC(=S)NC)sc2c1CCCC2`, with 0.716%. In the case of `O=C(NCc1cc(C(F)(F)F)cc(C(F)(F)F)c1)C1CC(c2cccc(F)c2)=NO1` (stereo not given), the “activity, negative = inhibition” value is -20.7%. Still for that read-out and setting: next, `Cc1ccccc1-c1n[nH]c(=S)n1/N=C/c1ccc(-c2ccccc2Br)o1`: 8.75%; `O=c1[nH]cnc2c1c(-c1ccccc1)cn2-c1ccc(F)cc1`: 1.55%; `Clc1ccc(CSc2nnc3c(n2)[nH]c2ccccc23)cc1`: 1.68%. In the case of `Cc1ccc(NC(=O)CN2CCCCC2)c2c1CC(C)(C)O2`, the “activity, negative = inhibition” value is -3.9%. For `NCCC(=O)c1ccccc1N`, the “activity, negative = inhibition” value was -0.0525%. For `COC(c1ccccc1)(c1ccccc1)C(Oc1nc(C)cc(C)n1)C(=O)O` (stereo not given), the “activity, negative = inhibition” value is 3.51%. Still for that read-out and setting: then `COc1cccc(NC(=O)CN(C)C(=O)/C=C/c2cc(OC)ccc2OC)c1`, with 6.97%; and `O=C(NCCc1c[nH]c2ccccc12)c1cc2ccccc2oc1=O`, with -2.24%; and `CN(c1ccccc1)S(=O)(=O)c1cc(C(=O)Nc2nc3ccccc3[nH]2)ccc1Cl`, with 13.7%.
